# Laboratory results as given in PubChem BioAssay AID652067 (The Scripps Research Institute Molecular Screening Center, 2013).
# Screen size: about 370,000 compounds; about 5,400 (1.5%) were called active.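 How the source made its calls: active means activation above the mean of all tested compounds plus 3 SD (cut at about 5.5% in these data); inactive means the rest.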 This excerpt belongs to a sample that is enriched for actives.
# Tested on: DAF-12 nuclear receptor (Haemonchus contortus)
# Assay: hcDAF-12 driven luciferase reporter activation – cell-based, luminescence, HEK293, lit1-tk-luc reporter, primary screen (AID 652067);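 further: 100% = response to 3 µM Δ7-dafachronic acid high control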
# Conditions: HEK293 hcDAF-12 lit1-tk-luc reporter, at 6.8 µM, active compounds read high, 0% DMSO, 100% Δ7-dafachronic acid
row,Structure (SMILES),activation
1,COc1ccccc1C(=O)NCc1nnc(SC(C)C(=O)Nc2nccs2)n1C (stereo not given),6.99% (active)
2,CCOC(=O)[C@]12CCCC3=C1N(CCC3)C(=O)[C@@H](CC(=O)NCC13CC4CC(CC(C4)C1)C3)C2,-1.5% (inactive)
3,CC(C)Cc1oc(C(=O)O)cc1CN,6.53% (active)
4,COC(=O)[C@]12C[C@H](CC(=O)NCc3ccccc3)C(=O)N(CCc3ccc(OC)c(OC)c3)C1=C[C@H](C(C)(C)C)O[C@@H]2C,-2.1% (inactive)
5,Cc1ccc(SCCC(=O)NCc2ccccn2)cc1,0.97% (inactive)
6,COC(=O)C1=C(C)N(Cc2ccccc2C(F)(F)F)C(=NCc2ccc(OC)cc2)NC1c1cccc(C(F)(F)F)c1 (stereo not given),0.01% (inactive)
7,Nc1ccc(C(=O)Nc2ccccc2N)cc1,10.3% (active)
8,Cc1cccc(C)c1NC(=O)C(c1ccc(C(F)(F)F)cc1)n1c(=O)c(-c2ccco2)nc2ccccc21 (stereo not given),0.34% (inactive)
9,COc1cc2ccccc2cc1C(=O)Nc1ccccc1C,10.1% (active)
10,Cc1ccc(S(=O)(=O)NCCC(=O)Nc2cccc(S(N)(=O)=O)c2)cc1C,-1.34% (inactive)
11,Cc1cnc(C)c(N2CCN(C(=O)C3CCC(=O)N(CCc4cccc(F)c4)C3)CC2)n1 (stereo not given),-0.94% (inactive)
12,COC(=O)C[C@H]1CC[C@H]2[C@H](COc3ccc(NC(=O)C4CC4)cc3C(=O)N2C)O1,0.16% (inactive)
13,CC(OC(=O)c1cc2ccccc2[nH]1)C(=O)N(C)c1ccccc1 (stereo not given),2.38% (inactive)
14,COC(=O)C1=C(C)N(Cc2ccc(C(F)(F)F)cc2)C(=NCc2ccc(C(F)(F)F)cc2)NC1c1cccc(Cl)c1 (stereo not given),-0.62% (inactive)
15,Cc1ccc(-c2nc3ccccc3[nH]2)cc1N,10.9% (active)
16,CCN1C(=O)N[C@@H]2C[C@H](C(=O)N3CCCC3)[C@H](C)[C@H](c3ccccc3)C[C@@H]21,0.19% (inactive)
17,CCOC(=O)CNc1nc2ccccc2n2c(C)nnc12,-0.04% (inactive)
18,Cc1ccc(-n2c(SCC(=O)Nc3ccc(S(=O)(=O)Nc4nccs4)cc3)nnc2-c2cccnc2)cc1,-2.17% (inactive)
19,CCN(CC)CCn1c2c(c(SCC(=O)Nc3nc4ccccc4s3)nc1=O)CCCC2,1.05% (inactive)
20,COC(=O)c1cc(C(=O)OC)cc(N2C(=O)CC(N3CCN(c4ccccc4)CC3)C2=O)c1 (stereo not given),0.25% (inactive)
21,CCOC(=O)[C@]12CCCC3=C1N(CCC3)C(=O)[C@@H](CC(=O)N1CCSCC1)C2,-2.29% (inactive)
22,Cc1cccc(C(=O)Nc2c(-c3ccc(F)cc3)nc3ncccn23)c1,-3.14% (inactive)
23,CC(C)CN(CC(C)C)C(=O)CN1c2cccc3cccc(c23)S1(=O)=O,0.46% (inactive)

row,Structure (SMILES),activation
1,COc1ccc(N2CCN(C(=O)CCc3nc(-c4ccc(C)cc4)no3)CC2)cc1,-1.97% (inactive)
2,CCc1ccccc1NC(=O)c1ccc2c(c1)CCN2S(C)(=O)=O,-0.87% (inactive)
3,Cc1cc(NC(=O)COc2ccccc2C#N)no1,3.78% (inactive)
4,Cc1ccc(-n2nc(N)c3c(=O)oc(N(C)C)nc32)cc1,0.85% (inactive)
5,COc1cc(SC)ccc1C(=O)Nc1nc(C)cs1,-4.3% (inactive)
6,C/C(=N/NC(=O)c1ccc(Br)o1)c1ccc(C)o1,8.8% (active)
7,O=C(CSc1nc2sc3c(c2c(=O)n1-c1ccccc1)CCCC3)NN=Cc1ccc(OCc2ccccc2)cc1,-1.69% (inactive)
8,CCCCCCCCN1C(=O)[C@@H](CC(=O)NCc2ccccc2)C[C@@]2(C(=O)OC)C1=C[C@H](C(C)(C)C)O[C@@H]2C,1.65% (inactive)
9,C=CS(=O)(=O)N(Cc1nnn(Cc2ccccc2)c1Br)[C@H](C(=O)OC)C(C)C,-3.12% (inactive)
10,COc1ccc(OC)c(NC(=O)Cn2c(=O)oc3ccccc32)c1,-1.37% (inactive)
11,CCc1c(-c2ccccc2OC)ncn1CCc1ccccc1OC,-2.85% (inactive)
12,C/C(=N/NC(=S)Nc1ccccc1)c1ccc2c(c1)OCO2,8.71% (active)
13,C=CCN1C(C(=O)OC)CN(Cc2cn(Cc3ccccc3)nn2)CCS1(=O)=O (stereo not given),1.4% (inactive)
14,O=S1(=O)c2ccc(Br)cc2-n2nncc2CN1Cc1cccc(Cl)c1,0.57% (inactive)
15,CC(C)CSc1nnc(-c2cccnc2)n1Cc1ccccc1,-1.13% (inactive)
16,CCOC(=O)c1ccc(-c2ccc3ncnc(N(C)Cc4sccc4C)c3c2)o1,0.56% (inactive)
17,CC1(C)N=C(N)NC(Nc2ccc(Cl)cc2)=N1,0.62% (inactive)
18,Cc1ccc(NC(=O)CNCc2ccccn2)cc1S(=O)(=O)N(C)C,0.26% (inactive)
19,O=S1(=O)c2c(cccc2N2CCCC2)O[C@H](COCc2ccccc2)CN1C1CC1,-1.28% (inactive)
20,CCN(CC)c1nc(-c2ccccc2)cc(C(F)(F)F)c1C#N,-1.43% (inactive)
21,O=C(Nc1cccnc1Cl)c1cc(-c2ccccc2O)on1,6.07% (active)
22,CN(CCOc1ccccc1)C(=O)c1cc(COc2c(F)cccc2F)on1,-1.26% (inactive)
23,CCCOc1ccc(NC(=O)CC2C(=O)N(C)C(=S)N2Cc2ccc3c(c2)OCO3)cc1 (stereo not given),-1.25% (inactive)

row,Structure (SMILES),activation
1,CSc1nc2nc3c(c(=O)n2[nH]1)CCC3,0.72% (inactive)
2,Cc1c(C(C)c2ccccc2O)[nH]c2ccccc12 (stereo not given),5.82% (active)
3,CC(NC(=O)C(=O)N/N=C/c1ccc(Cl)cc1)c1ccccc1 (stereo not given),-1.03% (inactive)
4,O=C(N1CCOCC1)N1CC[C@H]2[C@H](CCCN2Cc2ccc(F)cc2)C1,0.64% (inactive)
5,COC(=O)[C@]12C[C@H](CC(=O)NCC34CC5CC(CC(C5)C3)C4)C(=O)N(Cc3ccc(Cl)cc3Cl)C1=C[C@H](COCc1ccccc1)O[C@@H]2C,-1.65% (inactive)
6,CCOC(=O)c1c(NC(=S)Nc2ccccc2)sc2c1CCN(C)C2,0.34% (inactive)
7,N/C(Cc1ccc([N+](=O)[O-])cc1)=N\OC(=O)COc1ccc2ccccc2c1,-2.58% (inactive)
8,CCC(=O)c1cn(CCOc2ccccc2OC)c2ccccc12,-2.5% (inactive)
9,CCNC(=O)COC(=O)/C=C/c1c(C)nn(Cc2cccc(OC)c2)c1Cl,0.11% (inactive)
10,CN1C(=O)/C(=C\c2cc(Br)cs2)c2ccccc21,6.07% (active)
11,Cc1ccc(NC(=O)CN2CCc3ccccc3C2)cc1C,-0.52% (inactive)
12,CN(Cc1ccc(C(F)(F)F)cc1)C(=O)[C@H]1O[C@@H](n2cnc3c(N)ncnc32)[C@H](O)[C@@H]1O,-3.28% (inactive)
13,Cc1ccccc1CN1CCCCC(NC(=O)Nc2ccccc2F)C1=O (stereo not given),-3.94% (inactive)
14,CCn1c(=O)n2n(c1=O)[C@@]1(C=C3CCCC[C@H]32)N=C(NC(=O)c2ccccc2)N(Cc2ccccc2)[C@H]1Cc1ccccc1,-1.71% (inactive)
15,O=[N+]([O-])c1ccc2oc(-c3cccc(O)c3)nc2c1,15.4% (active)
16,O=C(Nc1ccccc1)O/N=C1\CCCCC1c1ccc([N+](=O)[O-])cc1[N+](=O)[O-] (stereo not given),-1.35% (inactive)
17,Cc1ccnc(NC(=O)c2ccoc2C)c1,7.44% (active)
18,Brc1ccc(-c2noc(-c3ccccc3)n2)o1,7.04% (active)
19,C=C(C)C1CC23C(=O)C4(C(=O)c5ccccc5)C[C@@]5(C)CCC(CC2C1(C)C)(C4=O)C35OC (stereo not given in full),-1.07% (inactive)
20,COc1ccccc1NC(=O)c1cc(Cl)nnc1Cl,1.71% (inactive)
21,c1ccc(C2=Nc3cccc4cccc(c34)N2)cc1,6.59% (active)
22,COC(=O)C1=C(C(=O)OC)C2C=C(C(C)C)C1C(=O)C2(C)O (stereo not given),-1.42% (inactive)
23,O=C(Nc1ccc(Br)cc1)OCCN1C(=O)CCC12CCC(c1ccccc1)CC2 (stereo not given),-1.25% (inactive)

row,Structure (SMILES),activation
1,Nc1nc(Nc2ccccc2F)nc(NC2CCCCC2)c1[N+](=O)[O-],-1.49% (inactive)
2,CCOC(=O)c1csc(NC(=O)C2CCCN(S(=O)(=O)c3ccc(Cl)s3)C2)n1 (stereo not given),-2.96% (inactive)
3,CCCCNC(=O)OC(C)CNC(=O)OC (stereo not given),-0.33% (inactive)
4,Cc1cc(C)c2nc(NC(=O)C3CCCO3)sc2c1 (stereo not given),8.44% (active)
5,Cc1cccc(NC(=O)C[C@H]2CC[C@H]3[C@@H](COc4ccc(NC(=O)Nc5ccccc5)cc4C(=O)N3C)O2)c1,-0.28% (inactive)
6,COc1ccc(CC(=O)NCc2nnc(SCC(=O)Nc3nccs3)n2C)cc1,-1.09% (inactive)
7,Cc1ccc(-n2c(SCC(=O)Nc3ccc(S(=O)(=O)Nc4nccs4)cc3)nnc2-c2ccccn2)cc1,-0.18% (inactive)
8,Cc1ccc(CN2CCN(Cc3ccccc3-c3ccco3)CC2CCO)o1 (stereo not given),-0.79% (inactive)
9,Nc1[nH]c(C(=O)c2ccccc2)c(-c2ccc(Cl)cc2Cl)c1C(=O)c1ccccc1,-1.47% (inactive)
10,Brc1ccccc1C1N=C(c2ccccc2)NO1 (stereo not given),11% (active)
11,O=C(CSC(=S)N1CCCCC1)c1c(F)cccc1F,6.39% (active)
12,O=S1(=O)c2ccc(N3CCN(Cc4ccccc4F)CC3)cc2Oc2ccccc2CN1Cc1cn(Cc2ccc(Cl)cc2)nn1,0.96% (inactive)
13,CCOC(=O)C1CSCCS(=O)(=O)N1Cc1ccc(Cl)cc1 (stereo not given),-2.38% (inactive)
14,O=C(O)CN1c2cccc3cccc(c23)S1(=O)=O,7.97% (active)
15,Cc1nc(N2CCCCC2)sc1C=O,-0.55% (inactive)
16,Cc1ccc(CN2CCCCC(NC(=O)C3CCCCC3)C2=O)cc1 (stereo not given),-1.6% (inactive)
17,CCS(=O)(=O)c1ccc(-c2cccc(NC(=O)c3ccc(Br)o3)c2)nn1,1.53% (inactive)
18,O=C(NCCCn1ccnc1)c1cc(Br)c(Br)s1,-2.07% (inactive)
19,COc1cccc(CC(=O)N2CCN(C(=O)C(=O)c3cccc(C(F)(F)F)c3)CC2)c1,1.16% (inactive)
20,CCC(NC(=O)C1C2C=CC3(CN(Cc4ccccc4)C(=O)C13)O2)c1ccccc1 (stereo not given),-1.89% (inactive)
21,CC(NCc1ccco1)C(=O)N1CCCCC1 (stereo not given),0.18% (inactive)
